# Source: PubChem (National Center for Advancing Translational Sciences (NCATS))
# Rows were chosen to be rich in hits. Some 20% of all compounds tested hit in one or more screens of this group.
# Cycloheximide cs = counter-screen hit for Shiga toxin inhibitors, cycloheximide | cell reporter, cycloheximide protein synthesis inhibition counterscreen | max response, % | 300,000 compounds, 12% hits | AID 2314; in the data active = max response mostly above about 13%, no sharp cut-off; inactive = mostly below about 14%; note: read at 38.3 µM for the half of the compounds with a filed dose; 0% is about no effect
# HCMV inh = human cytomegalovirus inhibition; HFF cells, HCMV-luciferase reporter, 72 h; hits give low values; activity change, negative = inhibition, % at 57.5 µM; AID 1259415; 410,000 compounds, 4.5% hits; in the data active = activity change below about -60%; inconclusive = no clear call, values can overlap the other calls; inactive = above about -39%; note: % is set by controls: 0 for no effect and ±100 for the full control effect
#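 Cell-based, HFFs, 1000 cells/well, 16 h 37C; cpds in DMSO + HCMV-luc, MOI 1 PFU/cell; 72 h 37C; OneGlo luminescence after 5 min RT; norm. to buffer vs Salinomycin 10uM.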
# Pf growth 96h = P. falciparum growth inhibition at 96 hours. 320,000 compounds, 6.9% hits. P. falciparum luciferase reporter growth, 96 h. Potency, µM (highest dose often 28.7 µM), for the others: at the highest dose activity change, negative = inhibition, usual class: inhibitors; note: potency is the fitted concentration of half-maximal effect; % is set by controls: 0 for no effect and ±100 for the full control effect
#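 96 h incubation, 37 C, 5% CO2, of luciferase-reporter P. falciparum-infected RBCs (2% hematocrit, 0.05% parasitemia final) with test compounds; endpoint luminescence.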
# Pf growth 48h = P. falciparum growth inhibition at 48 hours (one generation); 310,000 compounds, 5.9% hits; P. falciparum luciferase growth in erythrocytes, 48 h; Potency, µM (top dose mostly 28.7 µM), without a hit: at the highest dose activity change, negative = inhibition, usual class: inhibitors; note: potency is the fitted concentration of half-maximal effect; % is set by controls: 0 for no effect and ±100 for the full control effect
#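 Firefly luciferase activity from engineered P. falciparum reports growth; inhibitors lower the luminescent signal. Cultures contained 2% hematocrit erythrocytes at 0.1% final parasitemia.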
# Shiga inhibitor = Shiga toxin inhibition | Vero cells, Shiga toxin protein synthesis inhibition reporter | inhibition, % at 38.7 µM | 290,000 compounds, 9.2% hits | AID 2315; in the data active = inhibition mostly above about 28%, no sharp cut-off; inactive = mostly below about 43%; note: 0% is about no effect
# * = called active by the depositor; ? = inconclusive; nt = not tested or not shown. Unless noted, calls come from the whole dose curve; as a rule, active = well fitted inhibition curve with a large enough effect; inconclusive = small, poorly fitted or top-dose-only effect, or another doubt; inactive = no such curve, though single readings can be large or run the other way.
SMILES,Cycloheximide cs,HCMV inh,Pf growth 96h,Pf growth 48h,Shiga inhibitor
Cc1ccc2c(c1)N(CC(=O)Nc1ccccc1F)C(=O)CO2,-3,4,2.9µM*,6%,-1
CCN1CCN(c2nc3c(C)cccn3c(=O)c2/C=C(\C#N)S(=O)(=O)c2ccc(Cl)cc2)CC1,-1,12,13%,-10%,-7
COc1ccc(CNC(=O)c2ccc3nc(CCc4ccccc4)oc3c2)c(OC)c1,nt,14,nt,nt,nt
CCc1cc(C(c2ccncc2)N2CCN(C)CC2)c(NC(=O)c2ccccc2)s1 (stereo unspecified),5,-24,?,13µM*,-5
CCOC(=O)c1ccccc1NC(=O)Cn1c(=O)n(CCC(=O)NCc2ccccc2OC)c(=O)c2ccccc21,nt,-10,nt,nt,nt
CCCNC(=O)OC[C@H]1O[C@H](CCO/N=C/c2ccc(C(=O)N3[C@H](c4ccc(C)cc4)[C@@H](C)CC[C@H]3C(=O)OC)cc2)C=C[C@@H]1Oc1ccc(OC)cc1,-1,nt,2.1µM*,?,-10
CC1=C(C#N)C(Nc2ccc(C)cn2)(C(F)(F)F)C(=O)N1 (stereo unspecified),-4,-15,-5%,nt,-16
COc1ccc(CNC(=S)Nc2ccccc2)cc1,7,-23,13µM*,?,21
Cc1ccc(C(=O)Nc2nc3ccc(S(=O)(=O)N4CCCC4)cc3s2)cc1,nt,-7,nt,nt,nt
Nc1ncc(P(=S)(N2CCOCC2)N2CCOCC2)s1,2,5,-5%,2%,-19
CCN1CCN(Cc2ccc(NC(=O)c3ccc(C)c(NC(=O)c4csc(-c5ccncc5)n4)c3)cc2C(F)(F)F)CC1,-11,?,0.93µM*,1.7µM*,5
CC(=O)NCCNC(=O)c1ccc2c(=O)n(CCc3ccccc3)c(=O)[nH]c2c1,nt,13,nt,nt,nt
CC(C)Cn1nc(C(=O)Nc2cccc(S(=O)(=O)N3CCCC3)c2)c2ccccc2c1=O,nt,-33,9.3µM*,12µM*,nt
O=[N+]([O-])c1ccc(-c2cc(-c3ccc(Cl)cc3)n[nH]2)cc1,24,8,116%,111%,39*
Cc1ccc(C(=C2C3C=CC2C2C(=O)NC(=O)C32)c2ccc(C)cc2)cc1 (stereo unspecified),-4,nt,14%,nt,-13
CCN(c1ccccc1)S(=O)(=O)c1cc(NC(=O)CSc2n[nH]c(=O)[nH]c2=O)ccc1Cl,-3,7,?,-10%,-10
O=[N+]([O-])c1ccccc1S(=O)(=O)N1CCN(c2ccc(F)cc2)CC1,-1,-9,?,5%,-7
COCCNc1nc(Oc2ccc(C(N)=O)cc2)c2sccc2n1,nt,26,nt,nt,nt
CN(Cc1ccccc1)c1ccc2nnc(-c3ccccc3)n2n1,-4,45,?,4.1µM*,-14
O=C(C[n+]1ccc2ccccc2c1)c1ccc(NC(=O)c2ccccc2)cc1,-4,-6,51%,13µM*,22
CN1[C@@H]2CC[C@H]1CC(OC(=O)c1c[nH]c3ccccc13)C2 (stereo partly specified),-1,-26,nt,nt,-12
O=C(C1CC=CCC1)N1CCN(S(=O)(=O)c2ccc(F)cc2)CC1 (stereo unspecified),nt,-20,13%,10%,nt
Cn1nc(C(=O)Nc2ccccc2)c2c1-c1ccccc1S(=O)(=O)C2,-9,-17,-20%,?,-8
Brc1ccc(-c2ccc(/C=N/Nc3nncc(-c4ccccc4)n3)o2)cc1,-1,?,-2%,nt,-9
CCOc1ccccc1Nc1ccnc2cc(Cl)ccc12,-1,?,21%,2.6µM*,-4
SMILES,Cycloheximide cs,HCMV inh,Pf growth 96h,Pf growth 48h,Shiga inhibitor
Cc1cccc(Nc2nc3c(s2)CCCC3)c1,68*,63,?,97%,122*
Cc1cccc(C)c1NC(=O)C(=O)NCC1CCCN1S(=O)(=O)c1cccs1 (stereo unspecified),nt,-6,0%,-14%,nt
C/C(=N/NC(=O)c1ccoc1C)c1cccc(NC(=O)C2CC2)c1,63*,-8,22%,40%,73*
O=C(Nc1ccc(OCc2ccccc2)cc1)c1cccnc1,20*,9,-12%,nt,41*
O=C(Cc1ccc([N+](=O)[O-])cc1)Nc1cc(C(F)(F)F)cc(C(F)(F)F)c1,1,-35,15µM*,-80%,-14
O=[N+]([O-])c1ccc(N=Nc2c(Cl)cc(O)cc2Cl)cc1,29*,-100*,?,?,111*
CCOC(=O)c1ccc(-[n+]2c(-c3ccccc3)cc(-c3ccccc3)cc2-c2ccccc2)cc1,nt,nt,1.2µM*,2.9µM*,nt
COC(=O)c1cnn(-c2ccc(C)c(C)c2)c1-n1cccc1,20*,-21,nt,nt,29
COc1cc(Cl)c(NC(=O)c2cc(CN3CCCC3)on2)c(OC)c1,nt,5,nt,nt,nt
COc1ccc2c(c1)CCc1sc(NC(=O)c3ccco3)nc1-2,50*,nt,?,nt,129*
Cc1cc(C(=O)Nc2ccc(Cl)cc2)on1,23*,-30,52%,10%,58*
COc1cccc(CNC(=O)c2[nH]c3cc(C)ccc3c2Sc2ccccc2)c1,nt,-63*,nt,nt,nt
CCN(CC)CCC(=O)N1c2ccccc2CCc2ccc(NC(=O)OC(C)C)cc21,-1,17,?,?,2
CCCOc1ccccc1/C=C1\SC(N2CCCCC2)=NC1=O,9,-82*,?,?,nt
CC(=O)Nc1ccc(OCC(O)CN2C(C)(C)CC(O)CC2(C)C)cc1 (stereo unspecified),-8,35,-19%,5%,-14
CC1(C)CC(=O)C=C(c2ccc(-c3ccc(S(C)(=O)=O)cc3)cc2)C1=O,nt,-5,nt,nt,nt
O=C(Nc1cccnc1)c1cc2c(s1)-c1ccccc1OC2,43*,-62*,211%,?,54*
Cc1sc2ncnc(N3CCC(C(=O)N(C)CC(=O)Nc4ccccc4Br)CC3)c2c1C,1,-63*,?,?,-15
COc1cc(Cn2c3ccc(NC(=O)CCc4ccccc4)cc3c(=O)n2C)ccc1F,nt,-19,nt,nt,nt
Cc1cnc(C(=O)NCCc2ccc(C(F)(F)F)cc2)cn1,1,-36,7%,23%,-8
O=C(COC(=O)/C=C/c1ccccc1)Nc1ccccc1Br,10,-17,0%,13%,-9
CC(=O)Nc1ccc(OCC(=O)N2CCc3ccccc3C2)cc1,-3,-10,-11%,-16%,-3
O=C1CCCC2=C1Sc1ccc(Cl)cc1N2,12,-27,-18%,0%,13
NC(=O)c1c(NC(=O)c2ccc(F)cc2Cl)sc2c1CCC2,25*,32,0%,6%,31*
